Measured values from PubChem BioAssay AID434927 (Sanford-Burnham Center for Chemical Genomics, 2010).
Unmarked numbers belong to inactive results. Calls of active or inactive are those of the source.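 How the source made its calls: active means inhibition above about 23% in any of six single-dose repeats (limit read from the data); inactive means the rest.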

What follows are compounds tested against Intestinal-type alkaline phosphatase (Homo sapiens) (UniProt P09923) (assay: suppression of intestinal alkaline phosphatase activity – biochemical, luminescence, single concentration, uHTS hits, confirmation (AID 434927;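 further: plate controls were DMSO wells with enzyme for no effect and wells lacking enzyme for full effect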)). Conditions: purified human IAP, CDP-Star luminescence, 30 min; at 8.3 µM; hits give high values.
Sequence of Intestinal-type alkaline phosphatase (Homo sapiens) (P09923 whole entry, looked up): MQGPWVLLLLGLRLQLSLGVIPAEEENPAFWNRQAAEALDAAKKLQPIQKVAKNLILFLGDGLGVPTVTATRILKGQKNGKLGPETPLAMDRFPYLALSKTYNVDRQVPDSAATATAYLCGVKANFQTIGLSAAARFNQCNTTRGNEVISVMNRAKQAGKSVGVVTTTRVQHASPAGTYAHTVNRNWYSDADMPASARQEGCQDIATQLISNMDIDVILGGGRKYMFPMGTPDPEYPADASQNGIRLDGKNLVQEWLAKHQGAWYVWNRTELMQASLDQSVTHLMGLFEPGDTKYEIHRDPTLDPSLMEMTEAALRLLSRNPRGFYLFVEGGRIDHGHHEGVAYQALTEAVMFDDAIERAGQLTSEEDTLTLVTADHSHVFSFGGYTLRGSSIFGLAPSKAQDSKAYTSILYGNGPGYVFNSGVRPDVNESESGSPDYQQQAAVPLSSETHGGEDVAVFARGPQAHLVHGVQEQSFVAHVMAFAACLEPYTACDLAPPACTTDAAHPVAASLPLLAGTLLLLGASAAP
CC1C(=O)NN=C1C(=O)N/N=C\c1ccc(O)cc1O (stereo not drawn) showed an inhibition of -78.7%. CCOc1ccc(CC(=O)NNC(=S)NC2CCCCC2)cc1OCC was tested, and the inhibition was -79.5%. In the case of N#C/C(=C(\O)c1ccco1)c1ccccn1, the inhibition is reported as 55.3% (active). Cc1cc(C)n(C(=O)C23CC4CC(CC(C4)C2)C3)n1 showed an inhibition of -126%. For C=CCn1c(O)c(N=Nc2ccccc2O)c2ccccc21, the inhibition was 36.2% (active). CC(NS(=O)(=O)c1ccc(Br)cc1)C(=O)Nc1nc2ccccc2[nH]1 (stereo not drawn) was tested, and the inhibition was 66.7% (active). With COc1ccc(C2=Nc3cc(C)ccc3OC2)cc1 the inhibition was 58.3% (active). With Cc1cc(C(=O)NC2CC(C)(C)Cc3c2cnn3-c2ccccc2)n[nH]1 (stereo not drawn) the inhibition was 62.1% (active). In the case of Cc1ccc(O)c(-c2cc(C(=O)NCc3ccc4c(c3)OCO4)[nH]n2)c1, the inhibition is reported as 19.7% (active). In the case of O=C(NC1CCCCCC1)c1ccc(-n2cnnc2)cc1, the inhibition is reported as -58.8%. O=C(NNC(=S)NC(=O)c1ccccc1)c1cccnc1 gave an inhibition of -320%. N#Cc1c(-c2ccccc2)nc(N2CCOCC2)[nH]c1=O was tested, and the inhibition was 27.5% (active). With OC1CN=C2Sc3ccccc3N2C1 (stereo not drawn) the inhibition was -100%. In the case of COc1cc(Cl)ccc1OCc1cc(C(=O)N2CCCCCCC2)no1, the inhibition is reported as 34.5% (active). For Cc1ccc(NC(=O)c2ccncc2)cc1[N+](=O)[O-], the inhibition was 53.7% (active). For COc1ccc(CN2CCC(n3nccc3NC(=O)CCCc3ccccc3)CC2)cc1C, the inhibition was -127%. Work on COc1ccc(OC)c(NC(=O)c2cc(-c3cc(C)ccc3O)n[nH]2)c1 yielded an inhibition of -41.7%. For Cc1cc(=O)[nH]c(-n2[nH]c3c(c2=O)CCCC3)n1, the inhibition was 55.9% (active). Work on CCOc1ccc(/C=N/NC(=O)c2[nH]ncc2Br)c(O)c1 yielded an inhibition of -294%. For COc1ccc(C(=O)Nc2cccc3c2C(=O)NC3=O)cc1S(=O)(=O)N1CCOCC1, the inhibition was -85.1%. With CCOCCCNC(=O)CCC(=O)NNc1nc2ccccc2c2nc(-c3ccccc3)nn12 the inhibition was 48.4% (active). With COc1ccccc1CNC(=O)CN(c1ccc(C)cc1)S(=O)(=O)c1c(C)noc1C the inhibition was 32.5% (active). Compound O=S(=O)(c1ccccc1)N1CCCC1c1cccs1 (stereo not drawn) has an inhibition of -172%. For CNc1nnc(-c2cc3ccccc3oc2=O)s1, the inhibition was 33.1% (active). Work on O=C(NNC(=S)NC1CCCCC1)c1ccccc1Br yielded an inhibition of -42.5%. With COc1cc(/C=N\NS(=O)(=O)c2ccccc2)cc(OC)c1OC the inhibition was 30.7% (active). With O=C(N/N=C/c1c(O)ccc2ccccc12)c1[nH]ncc1Br the inhibition was 42.8% (active). In the case of Cn1nnnc1N=N/C(=N/Nc1ccccc1)c1ccccc1, the inhibition is reported as 54.9% (active). Cc1ccc(NCc2ccc([N+](=O)[O-])s2)cc1 was tested, and the inhibition was 26.1% (active). For O=C(Nc1ccon1)c1nc[nH]c1C(=O)NCc1ccccc1, the inhibition was 88.5% (active). For COc1cc(/C=C/C(=O)OCC(=O)NC(=O)NC2CCCCC2)ccc1OC(F)F, the inhibition was 78.7% (active). CC(=O)CCc1ccc(Oc2nc(-c3cccnc3)nc3ccccc23)cc1 was tested, and the inhibition was 42% (active). O=C(N/N=C/c1ccc2cccnc2c1)c1nc2ccccc2c(=O)[nH]1 showed an inhibition of -193%.
